Inconclusive results are not listed. Activity calls are given as the source filed them. Unless noted, calls come from the whole dose curve; as a rule, active = well fitted curve in the direction sought with a large enough effect; inconclusive = small, poorly fitted or top-dose-only effect, or another doubt; inactive = no such curve, though single readings can be large; an effect the other way counts as inactive or inconclusive.
Legend:
[1] = Primary qHTS for inhibitors of nuclear receptor binding SET domain protein 2 (NSD2) in an isogenic RCH-ACV NSD2 p.E1099K mutant (9B) (AID 1645876); note: nearly all actives have a fitted effect of over 70% in size; note: potency is the fitted concentration of half-maximal effect
[2] = Primary qHTS for inhibitors of nuclear receptor binding SET domain protein 2 (NSD2) in an RCH-ACV wild type WT cells (2C) (AID 1645877); note: nearly all actives have a fitted effect of over 70% in size; note: potency is the fitted concentration of half-maximal effect
[3] = molecular target: Glutathione peroxidase 1 (Homo sapiens) (UniProt P07203); assay: Primary qHTS Assay for Inhibitors of Recombinant Selenoprotein Glutathione Peroxidase 1 (GPX1) (AID 1845191); note: nearly all actives have a fitted effect of over 65% in size; note: potency is the fitted concentration of half-maximal effect
How it was run: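 GR-coupled readout: NADPH consumption tracked by fluorescence, ex 340/em 450 nm, at t=0 and after 15 min at RT. Final mix 10 nM GPX1, 1 mM GSH, 0.5 mM CHP, 0.5 mM NADPH, 100 nM GR, 0.01% BSA, following 30 min enzyme–compound preincubation.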

[4] = molecular target: Phospholipid hydroperoxide glutathione peroxidase GPX4 (Homo sapiens) (UniProt P36969); assay: Primary qHTS Assay for Inhibitors of Recombinant Selenoprotein Glutathione Peroxidase 4 (GPX4) (AID 1845192); note: nearly all actives have a fitted effect of over 65% in size; note: potency is the fitted concentration of half-maximal effect
How it was run: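 Steps: GPX4 plus compound, 30 min RT; add GR/GSH/NADPH master mix; start with cumene hydroperoxide; read 340/450 nm fluorescence at 0 and 15 min. Finals were 200 nM GPX4, 1 mM GSH, 0.5 mM CHP, 0.5 mM NADPH, 100 nM GR.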

[5] = qHTS drug screen for cell cycle checkpoint inhibitors in PARPi-resistant BRCA-mutant ovarian cancer cell lines. (AID 1963452; calls by dose curve; note: potency is the fitted concentration of half-maximal effect); details: PEO1/OlaR viability, CellTiter-Glo luminescence, 96 h; for Z-AUC: stronger effect = lower value
How it was run: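 PEO1, PEO4 and PEO1/OlaR ovarian cancer cells, 600 per well, exposed 96 h at 37C to a dilution series. Viability read by CellTiter-Glo luminescence, normalized to DMSO and empty wells; activity summarized as Z-AUC.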

[6] = molecular target: Tyrosine-protein kinase Yes (Homo sapiens) (UniProt P07947); assay: qHTS for small molecule inhibitors of Yes1 kinase: Primary Screen (AID 686947);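 note: plate controls were DMSO with enzyme for no effect and no-enzyme DMSO wells for full effect; nearly all actives have a fitted effect of over 60% in size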
How it was run: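 ADP-Glo luminescence reports ADP formed by 4 nM Yes1 phosphorylating poly(E4Y) (0.3 mg/mL) with 0.1 mM ATP for 60 min at room temperature, following 20 min compound preincubation; normalised between DMSO wells with and without enzyme.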

[7] = qHTS for small molecule inhibitors of Yes1 kinase: Counter Assay (AID 686950);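 note: no kinase present so only ADP-Glo detection of a fixed ADP amount is tested; luminescence from ADP-Glo reporting ADP in a fixed ATP and ADP mixture; series mostly up to about 77 µM; 0% = DMSO wells with ATP plus ADP and -100% = ATP-only wells without ADP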
How it was run: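 No kinase present; 0.08 mM ATP + 0.02 mM ADP in 50 mM Tris pH 7.5, 10 mM MgCl2, 150 mM NaCl, 1 mM DTT; 20 min compound preincubation, 60 min RT, ADP-Glo luminescence, normalized to ATP/ADP (max) and ATP-only (min).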

[8] = measured here: PEO1 parental Z-AUC

Sequence of Glutathione peroxidase 1 (Homo sapiens) (P07203 whole entry, looked up): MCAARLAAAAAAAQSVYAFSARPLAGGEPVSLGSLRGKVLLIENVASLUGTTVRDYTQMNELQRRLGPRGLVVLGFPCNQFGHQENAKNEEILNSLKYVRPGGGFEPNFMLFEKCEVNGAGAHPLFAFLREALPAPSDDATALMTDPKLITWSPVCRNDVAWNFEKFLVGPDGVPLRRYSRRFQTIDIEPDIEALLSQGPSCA
Sequence of Phospholipid hydroperoxide glutathione peroxidase GPX4 (Homo sapiens) (P36969 whole entry, looked up): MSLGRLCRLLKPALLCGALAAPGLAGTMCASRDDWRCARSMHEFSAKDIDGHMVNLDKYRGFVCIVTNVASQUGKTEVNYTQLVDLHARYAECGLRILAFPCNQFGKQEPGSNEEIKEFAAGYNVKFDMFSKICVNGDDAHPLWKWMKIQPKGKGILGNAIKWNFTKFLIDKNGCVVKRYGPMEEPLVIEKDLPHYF
Sequence of Tyrosine-protein kinase Yes (Homo sapiens) (P07947 whole entry, looked up): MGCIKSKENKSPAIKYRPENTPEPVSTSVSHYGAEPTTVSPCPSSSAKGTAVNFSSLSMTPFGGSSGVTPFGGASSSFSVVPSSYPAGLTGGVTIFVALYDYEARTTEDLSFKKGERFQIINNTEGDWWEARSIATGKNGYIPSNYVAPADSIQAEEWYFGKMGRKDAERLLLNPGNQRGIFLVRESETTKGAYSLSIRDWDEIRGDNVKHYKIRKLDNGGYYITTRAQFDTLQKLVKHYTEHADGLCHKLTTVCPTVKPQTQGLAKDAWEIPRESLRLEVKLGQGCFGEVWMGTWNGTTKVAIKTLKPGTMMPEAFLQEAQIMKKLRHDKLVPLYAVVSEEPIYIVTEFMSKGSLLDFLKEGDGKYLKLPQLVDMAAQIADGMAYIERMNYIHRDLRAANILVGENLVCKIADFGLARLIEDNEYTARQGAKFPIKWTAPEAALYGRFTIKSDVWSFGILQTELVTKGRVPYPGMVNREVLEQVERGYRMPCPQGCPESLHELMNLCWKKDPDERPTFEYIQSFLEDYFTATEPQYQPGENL

Row | SMILES | Potency [1] | Potency [2] | Potency [3] | Potency [4] | Z-AUC [5] | Z-AUC [5, 8] | Z-AUC ([5]; measured here: PEO4 Z-AUC) | Potency [5] | outcome [6] | outcome [7]
1 | Cc1ccc(-n2nc(C(C)(C)C)cc2NC(=O)NCc2cc(F)ccc2Oc2ccc3c(cnn3CCO)c2)cc1 | 16.6 µM (active) | 14.8 µM (active) | inactive | inactive | 1.04 (inactive) | 0.682 | 0.464 |  |  | 
2 | O=C(NO)C1(CS(=O)(=O)c2ccc(Oc3ccc(Cl)cc3)cc2)CCOCC1 | 16.6 µM (active) | 16.6 µM (active) | inactive | inactive | 1.18 (inactive) | 0.196 | 0.465 |  |  | 
3 | Cc1ccc(C(=O)OCc2ccc([C@@H](CN)C(=O)Nc3ccc4cnccc4c3)cc2)c(C)c1 | 4.07 µM (active) | 3.62 µM (active) |  | inactive |  |  |  |  |  | 
4 | CC[C@H](Nc1ncnc2nc[nH]c12)c1oc2ccccc2c(=O)c1-c1cccc(F)c1 | 1.32 µM (active) | 1.48 µM (active) | inactive | inactive | 0.58 (inactive) | 0.184 | 0.542 |  |  | 
5 | CC(C)(C)NC(=O)c1cncn1C1CCN(c2ccc(-c3nnc(C(F)(F)F)o3)cn2)CC1 | 2.63 µM (active) | 2.35 µM (active) | inactive | inactive | -0.537 (inactive) | 0.427 | 0.071 |  |  | 
6 | Cc1ccc(Nc2nnc(Cc3ccncc3)c3ccccc23)cc1Br | 14.8 µM (active) | 13.2 µM (active) | inactive | inactive | 0.372 (inactive) | 0.414 | -0.215 |  |  | 
7 | CSc1ccc(C(=O)/C=C/c2cc(C)c(OC(C)(C)C(=O)O)c(C)c2)cc1 | 19.1 µM (active) | 17.1 µM (active) | inactive |  | -0.442 (inactive) | 0.00794 | -0.391 |  |  | 
8 | CCOC(=O)CCNc1cc(N2CCc3ccccc3CC2)nc(-c2ccccn2)n1 | 2.35 µM (active) | 2.63 µM (active) | inactive | inactive | 0.71 (inactive) | 0.271 | -0.212 |  |  | 
9 | C/C(=C\c1csc(C)n1)[C@@H]1C[C@@H]2O[C@]2(C)CCC[C@H](C)[C@H](O)[C@@H](C)C(=O)C(C)(C)[C@@H](O)CC(=O)N1 | 0.934 µM (active) | 0.742 µM (active) | inactive | inactive | -0.955 (inactive) | -1.61 | -1.78 |  |  | 
10 | Cc1ccc([C@@H]2O[C@H](CO)[C@@H](O)[C@H](O)[C@H]2O)cc1Cc1ccc(-c2ccc(F)cc2)s1 | 23.5 µM (active) | 20.9 µM (active) | inactive | inactive | -0.931 (inactive) | -1.18 | -1.2 |  |  | 
11 | COc1ccc(/C=C\c2cc(OC)c(OC)c(OC)c2)cc1O | 0.0105 µM (active) | 0.0093 µM (active) | inactive | inactive |  | -1.52 | -1.81 | 0.0078 µM (active) |  | 
12 | Nc1ncccc1-c1nc2ccc(-c3ccccc3)nc2n1-c1ccc(C2(N)CCC2)cc1 | 0.118 µM (active) | 0.186 µM (active) | 23 µM (active) | 22.7 µM (active) | -0.599 (inactive) | -0.0298 | -0.137 |  |  | 
13 | Cc1ncc(NC(=O)c2cccc(C(F)(F)F)c2)cc1-c1cnc(OC2CCOCC2)c(N2CCOCC2)c1 | 18.6 µM (active) | 16.6 µM (active) | inactive | inactive | -1.52 (inactive) | -1.38 | -1.33 |  |  | 
14 | Cc1noc(C)c1-c1ccc(-c2cc(C(N)=O)c(NC(N)=O)s2)c(O[C@H]2CCNC2)c1 | 16.6 µM (active) | 14.8 µM (active) | inactive |  | -0.139 (inactive) | -0.81 | -0.908 |  |  | 
15 | C[C@@H](C(=O)Nc1ccc(Cl)cc1)C1CCC(c2ccnc3ccc(F)cc23)CC1 (stereo not given in full) | 14.8 µM (active) | 13.2 µM (active) | inactive | inactive | -1.08 (inactive) | -1.14 | -0.907 |  |  | 
16 | CCc1cc(/C(C)=N/OCc2ccc(C3CCCCC3)c(C(F)(F)F)c2)ccc1CN1CC(C(=O)O)C1 | inactive | inactive | inactive | inactive | -0.0137 (inactive) | -0.327 | 0.118 |  |  | 
17 | Nc1nonc1-c1nc2cnccc2n1C1CC1 | 20.6 µM (active) | 8.2 µM (active) | inactive |  |  |  |  |  | inactive | inactive
18 | C=CC(=O)Nc1ccc(F)c(-c2ncnc3[nH]cc(C(=O)OCC)c23)c1 | 16.6 µM (active) | 14.8 µM (active) | inactive | inactive | 0.543 (inactive) | 0.95 | 0.747 |  |  | 
19 | COc1ccc(-c2ccc3c(N4CCOC[C@@H]4C)nc(N4CCOC[C@@H]4C)nc3n2)cc1CO | 0.059 µM (active) | 0.0934 µM (active) | 18.3 µM (active) | 16.1 µM (active) | 1.14 (inactive) | 0.497 | 0.69 |  |  | 

From PubChem BioAssay (NCATS)
